Assay results from PubChem BioAssay (Tox21).
Records with an inconclusive call do not appear. A number with no mark means an inactive call. Calls of active or inactive are those of the source. Calls follow the shape of the dose curve; as a rule, active = well fitted activation curve with a large enough effect in the signal ratio in the repeat runs (not every such curve was filed as active); inconclusive = weak or mixed curves, or effect the other way; inactive = flat fitted curve, though single readings scatter; the % refers to the signal ratio.

test: qHTS assay to identify small molecule agonists of the endoplasmic reticulum stress response signaling pathway (AID 1159516); conditions: ESRE-bla HeLa, ER stress beta-lactamase reporter, 5 h; series mostly up to 61 µM; activation: at the top concentration
Text: National Center for Advancing Translational Sciences [NCATS]
NIH Chemical Genomics Center [NCGC]
U.S. Environmental Protection Agency [EPA]
National Institutes of Environmental Health Sciences [NIEHS]
National Toxicology Program [NTP]
U.S. Food and Drug Administration [FDA]
Endoplasmic Reticulum (ER) plays an important role in cellular signaling, protein folding/maturation, stress response, lipid biosynthesis, calcium storage and release etc. Under stress conditions, proteins in ER misfold or unfold, and leading to the expression of ER stress responsive genes. ER stress has been associated with a variety of pathophysiological conditions such as cancer, inflammation, neurodegenerative diseases, diabetes, ischemic heart disease etc. To identify the compounds that induce ER stress response, an ER stress reporter cell line, CellSensor ESRE-bla HeLa (Life Technologies, Carlsbad, CA) containing a beta-lactamase reporter gene under control of the Endoplasmic reticulum Stress Response Element (ESRE) was used to screen Tox21 10K compound library.
Tox21 Assay Protocol Summary:
ESRE-bla HeLa cells were dispensed at 1,500 cells/6 uL of assay medium per well into black wall/clear-bottom 1536-well plates using a Multidrop Combi (ThermoFisher Scientific, Waltham, MA) dispenser. After the assay plates were incubated at 37 C and 5% CO2 for an overnight, 23 nL of compounds dissolved in DMSO, positive controls or DMSO only was transferred to the assay plate by a Pintool station (Kalypsys, San Diego, CA). The assay plates were incubated at 37 C and 5% CO2 for 5 hr. One uL of LiveBLAzer B/G FRET substrate (Life Technologies) was added using a Flying Reagent Dispenser (Aurora Discovery, San Diego, CA) and the plates were incubated at room temperature for 2 hr. Fluorescence intensity (405 nm excitation, 460 nm and 530 nm emissions) was measured using an Envision plate reader (PerkinElmer, Shelton, CT).
% is scaled to controls: 0 for no effect and ±100 for the full control effect.

Which outcome does the source give for `CCn1cc[n+](C)c1C` here?
Its outcome is “inactive”.

For `O=c1[nH]c(=O)n(Cl)c(=O)n1Cl`, which outcome is on record?
Its outcome is “inactive”.

With `O=C(O)C(Cl)Cl` as the compound, how does the outcome read?
The outcome was “inactive”.

For `CCCCCCCCCCCC(=O)O`, which outcome is on record?
The outcome was “inactive”.

Which outcome does the source give for `COc1ccccc1N` here?
The outcome was “inactive”.

Which outcome does the source give for `CCCn1cc[n+](C)c1` here?
The outcome was “inactive”.

With `CCCC[N+]1(C)CCCCC1` as the compound, how does the outcome read?
The outcome was “inactive”.

With `CCCCCCCCn1cc[n+](C)c1` as the compound, how does the outcome read?
The outcome was “inactive”.

Which outcome does the source give for `Cc1cc(-c2ccc(N)c(C)c2)ccc1N` here?
The outcome was “inactive”.

For `CCCCCCCCCCCCOS(=O)(=O)O`, which outcome is on record?
The outcome was “inactive”.

With `O=[N+]([O-])c1ccccc1O` as the compound, how does the outcome read?
The outcome was “inactive”.

Which outcome does the source give for `CCCCn1cc[n+](C)c1C` here?
Its outcome is “inactive”.

With `CCC[N+]1(C)CCCCC1` as the compound, how does the outcome read?
Its outcome is “inactive”.

Which outcome does the source give for `CCCC[n+]1ccccc1C` here?
The outcome was “inactive”.

With `COCC(=O)N(c1c(C)cccc1C)C(C)C(=O)OC` (stereo not given) as the compound, how does the outcome read?
Its outcome is “inactive”.

With `O=C(O)c1ccccc1O` as the compound, how does the outcome read?
Its outcome is “inactive”.

Which “activation” value does the source give for `COP(=O)(OC)C(O)C(Cl)(Cl)Cl` (stereo not given) here?
The value was 7.92%.

For `O=P1(N(CCCl)CCCl)NCCCO1` (stereo not given), which outcome is on record?
The outcome was “inactive”.

Which outcome does the source give for `Nc1ccc(-c2ccc(N)cc2)cc1` here?
The outcome was “inactive”.

With `CCCCCCCCCCCCCC[P+](CCCCCC)(CCCCCC)CCCCCC` as the compound, how does the “activation” value read?
The value was 4.99%.

With `CCCCCCn1cc[n+](C)c1` as the compound, how does the outcome read?
Its outcome is “inactive”.

Which outcome does the source give for `O=c1nc(O)n(Cl)c(=O)n1Cl` here?
Its outcome is “inactive”.

Which outcome does the source give for `Cc1cc(Cl)ccc1N` here?
Its outcome is “inactive”.

Which outcome does the source give for `O=C(O)CC(O)(CC(=O)O)C(=O)O` here?
The outcome was “inactive”.

With `CC[N+]1(C)CCCC1` as the compound, how does the outcome read?
Its outcome is “inactive”.

With `Oc1ccccc1-c1ccccc1` as the compound, how does the outcome read?
The outcome was “inactive”.

Which “activation” value does the source give for `CCCCCCCCCCCCn1cc[n+](C)c1` here?
Its value is -6.17%.

For `COc1ccc(N)cc1`, which outcome is on record?
Its outcome is “inactive”.

For `O=C(O)C(Cl)(Cl)Cl`, which outcome is on record?
Its outcome is “inactive”.

For `COP(=O)(OC)OC=C(Cl)Cl`, which “activation” value is on record?
Its value is 5.71%.

Which outcome does the source give for `N#CS` here?
Its outcome is “inactive”.

Which outcome does the source give for `C[N+](C)(C)Cc1ccccc1` here?
The outcome was “inactive”.

With `CCCC[n+]1cccc(C)c1` as the compound, how does the outcome read?
The outcome was “inactive”.

With `CCCCCC[n+]1ccccc1` as the compound, how does the outcome read?
Its outcome is “inactive”.

For `CCCCCCCCCCCCCCCCn1cc[n+](C)c1`, which “activation” value is on record?
The value was -1.08%.

For `O=S(=O)(O)O`, which outcome is on record?
Its outcome is “inactive”.

Which outcome does the source give for `CN(C)[C@@H]1C(=O)C(C(N)=O)=C(O)[C@@]2(O)C(=O)C3=C(O)c4c(O)cccc4[C@@](C)(O)[C@H]3[C@H](O)[C@@H]12` here?
The outcome was “inactive”.

Which outcome does the source give for `C1CCC(NC2CCCCC2)CC1` here?
Its outcome is “inactive”.

Which outcome does the source give for `CCCC[N+]1(C)CCCC1` here?
The outcome was “inactive”.

For `Nc1ccc(Cl)cc1`, which outcome is on record?
The outcome was “inactive”.
